Common to all, as to format: functional
Test [1] deals with Plasmodium falciparum. The test can be described thus: GSK_TCMDC: Inhibition of Plasmodium falciparum 3D7 in whole red blood cells, using parasite LDH activity as an index of growth. Test compounds present at 2uM.
Test [2] relates to Plasmodium falciparum. The test can be described thus: GSK_TCMDC: Inhibition of Plasmodium falciparum Dd2 in whole red blood cells, using parasite LDH activity as an index of growth. Test compounds present at 2uM.
The subject of another test is HepG2. The test can be described thus: GSK_TCMDC: Percent inhibition of human HepG2 cell line. Test compounds present at 10uM.

As usually defined, the Inhibition is the percentage by which the read-out fell short of the control. The low end stands for little suppression, the high end for strong suppression.

With `CCn1ncc2c(N3CCCC3=O)cc(C(=O)N[C@@H](Cc3ccccc3)[C@H](O)CNC(C)(C)c3cccc(C(F)(F)F)c3)cc21`, the Inhibition is 98% in the test with Plasmodium falciparum [1], 99% in the test with Plasmodium falciparum [2] and 10% in the test with HepG2.

`Cc1ccc2c(=O)cc(CCc3cccc(F)c3F)n(CC(=O)N(Cc3ccc(-c4ccc(C(F)(F)F)cc4)cc3)C3CCN(C)CC3)c2n1.O=C(O)C(O)C(O)C(=O)O`: the results for the Inhibition with Plasmodium falciparum [1], with Plasmodium falciparum [2] and in the test on HepG2 were 86%, 76% and 49%, respectively.

Consider `CCCCCCC(C)c1cc(O)c2c(c1)OC(C)(C)C=C2c1ccncc1` (centres undefined), for which the Inhibition in the test with Plasmodium falciparum [1] was determined as 98%; in the test with Plasmodium falciparum [2] it was 29%; in the test on HepG2, 0%.

On to `O=C(Nc1ccc(C(=O)Oc2ccc3ccccc3c2)cc1)N[C@@H](Cc1ccc(O)cc1)C(=O)NC1CCN(Cc2ccc(O)cc2)C1.O=C(O)C(F)(F)F` (some centres undefined), for which the Inhibition with Plasmodium falciparum [1] came out at 86%; with Plasmodium falciparum [2], 1%; with HepG2 it was 1%.

Regarding `COc1cc(C)nc2ccc(NC(=O)Nc3ccc4nc(C)cc(OC)c4c3)cc12`, the Inhibition in the test on Plasmodium falciparum [1] is 100%; in the test with Plasmodium falciparum [2], 83%; in the test on HepG2, 79%.

Turning to `FC(F)(F)c1ccc2[nH]c(-c3cccc(-c4ccc(CNCc5ccccc5)cc4)c3)nc2c1.O=C(O)C(F)(F)F`, the Inhibition in the test with Plasmodium falciparum [1] came out at 100%; with Plasmodium falciparum [2], 99%; with HepG2, 25%.

Consider `Cc1ccc(NS(=O)(=O)c2ccc(C(C)N3CCC(N4CCCCC4)CC3)cc2)cc1C` (centres undefined), for which the results for the Inhibition with Plasmodium falciparum [1], with Plasmodium falciparum [2] and in the test with HepG2 were 97%, 82% and 66%, respectively.

Consider `COc1cc2nc(N3CCC(CNC(=O)c4ccc(-c5ccc(C(=O)N(C)C)cc5)cc4)CC3)nc(N)c2cc1OC`, for which the Inhibition was found to be 100% in the test on Plasmodium falciparum [1], 89% in the test with Plasmodium falciparum [2] and 20% in the test on HepG2.

For the compound `CC(C)CCN1CCC(Oc2ccc(NC(=O)c3ccc4ncccc4c3)cc2Cl)C1.O=C(O)C(F)(F)F` (centres undefined), the figures for the Inhibition with Plasmodium falciparum [1], in the test on Plasmodium falciparum [2] and in the test with HepG2 were 95%, 14% and 33%, respectively.

On to `FC(F)(F)c1ccc2[nH]c(-c3ccc(-c4ccc(CNCc5cnn(-c6ccccc6)n5)cc4)s3)nc2c1.O=C(O)C(F)(F)F`, for which the values for the Inhibition in the test on Plasmodium falciparum [1], in the test on Plasmodium falciparum [2] and with HepG2 were 100%, 89% and 27%, respectively.

Turning to `N#Cc1cccc(NC(=O)Nc2cccc(OC3CCN(Cc4ccccc4)CC3)c2)c1.O=C(O)C(F)(F)F`, the Inhibition is on record as 100% with Plasmodium falciparum [1], 48% in the test with Plasmodium falciparum [2] and 5% with HepG2.

`CNC(=O)c1ccccc1Nc1nc(Nc2ccc(N3CCOCC3)cc2)ncc1Cl.Cl`: the Inhibition with Plasmodium falciparum [1] is listed as 97%; in the test on Plasmodium falciparum [2], 97%; in the test with HepG2 it was 75%.

As to `Cc1cc(C)c(NC(=O)N[C@H]2CCN(CCCCCNC(=O)/C=C/c3ccc(Cl)c(Cl)c3)C2)c(C)c1`, the Inhibition with Plasmodium falciparum [1] is given as 91%; in the test with Plasmodium falciparum [2], 3%; in the test on HepG2, 12%.

For the compound `CN(C)CCOc1ccc(N2CCN(CCCCNC(=O)c3ccc(/C=C/c4cc(Cl)cc(Cl)c4)cc3)CC2)cc1`, the Inhibition is 98% in the test with Plasmodium falciparum [1], 84% in the test on Plasmodium falciparum [2] and 97% with HepG2.

As to `O=C(/C=C/c1ccc(Cl)c(Cl)c1)NCCCCCN1CCN(C(=O)Nc2cccc(F)c2)CC1`, the Inhibition amounted to 91% with Plasmodium falciparum [1], 1% in the test on Plasmodium falciparum [2] and 12% in the test on HepG2.

As to `N=C(N)NN=Cc1ccccc1OCc1ccccc1Cl`, the Inhibition in the test on Plasmodium falciparum [1] was 100%; in the test with Plasmodium falciparum [2] it was 30%; with HepG2 it was 14%.

In the case of `CCc1cc2c3c(N)nc(N)nc3ccc2n1C(CC)CC`, the Inhibition is listed as 96% with Plasmodium falciparum [1], 12% with Plasmodium falciparum [2] and 71% with HepG2.

Regarding `Cl.O=C(Nc1ccccc1)c1cccc(Nc2nccc(Nc3ccc(Oc4ccccc4)cc3)n2)c1`, the Inhibition in the test on Plasmodium falciparum [1] is listed as 98%; in the test with Plasmodium falciparum [2], 11%; with HepG2, 6%.

`O=C(O)c1cccnc1Sc1ccc(Cl)cc1`: the figures for the Inhibition in the test on Plasmodium falciparum [1], in the test on Plasmodium falciparum [2] and with HepG2 were 100%, 4% and 5%, respectively.

As to `Oc1nc(Cc2ccccc2)nc2ccc(Cl)cc12`, the Inhibition worked out at 92% in the test with Plasmodium falciparum [1], 76% in the test on Plasmodium falciparum [2] and 13% in the test on HepG2.

Turning to `CCCCCN1CCCCC(NS(=O)(=O)c2ccc(C(=O)Nc3ccc(C(F)(F)F)cc3)cc2)C1.O=C(O)C(F)(F)F` (centres undefined), the Inhibition in the test with Plasmodium falciparum [1] is given as 89%; in the test with Plasmodium falciparum [2], 0%; with HepG2 it was 34%.

Regarding `Cc1nc(-c2cccc(C(=O)N(Cc3cncn3Cc3cccc(C(F)(F)F)c3)CC3CC3)c2)cs1`, the values for the Inhibition in the test on Plasmodium falciparum [1], in the test on Plasmodium falciparum [2] and in the test on HepG2 were 97%, 17% and 7%, respectively.

`CCC(=O)Nc1ccc(Nc2nc(C)cc(N3CCCC3)n2)cc1`: the figures for the Inhibition in the test with Plasmodium falciparum [1], with Plasmodium falciparum [2] and with HepG2 were 91%, 2% and 34%, respectively.

Take `CCCC(C)Nc1nc(C)cc(N[C@@H](Cc2ccccc2)C(=O)NCc2cccc(F)c2)n1.O=C(O)C(F)(F)F` (some centres undefined): the Inhibition with Plasmodium falciparum [1] stood at 100%; in the test on Plasmodium falciparum [2], 75%; with HepG2, 9%.

Take `CCn1c(-c2nonc2N)nc2cnc(Oc3cccc(NC(=O)c4ccc(OCCN5CCCC5)cc4)c3)cc21`: the Inhibition amounted to 92% in the test on Plasmodium falciparum [1], 1% with Plasmodium falciparum [2] and 25% in the test on HepG2.

`CCCCCCN1CCCN(Cc2ccc(C(=O)Nc3ccc(CCC)cc3)cc2)CC1.O=C(O)C(F)(F)F`: the values for the Inhibition in the test on Plasmodium falciparum [1], with Plasmodium falciparum [2] and in the test on HepG2 were 92%, 56% and 45%, respectively.

Consider `COc1ccccc1-c1cccc(-c2cccc(NC(=O)c3ccc([N+](=O)[O-])o3)c2)n1`, for which the Inhibition with Plasmodium falciparum [1] is 97%; with Plasmodium falciparum [2], 59%; in the test with HepG2, 78%.

Regarding `CC(CCCC(=O)Nc1ccc(CC(C)NCCc2cccc(Cl)c2)cc1)NCCc1cccc(Cl)c1` (centres undefined), the Inhibition amounted to 100% in the test with Plasmodium falciparum [1], 14% in the test on Plasmodium falciparum [2] and 98% with HepG2.

Regarding `Cl.c1ccc(Cn2nnnc2-c2cccc(Nc3ccnc4cc(-c5nccs5)ccc34)c2)cc1`, the figures for the Inhibition with Plasmodium falciparum [1], in the test with Plasmodium falciparum [2] and in the test on HepG2 were 87%, 46% and 51%, respectively.

Regarding `S=C(NN=Cc1ccccn1)NC1CC2C=CC1C2` (centres undefined), the Inhibition is 99% in the test on Plasmodium falciparum [1], 96% in the test on Plasmodium falciparum [2] and 51% in the test on HepG2.

Regarding `NC1CCN(Cc2ccc(-c3cccc(-c4nc5ccccc5[nH]4)c3)cc2)C1.O=C(O)C(F)(F)F` (centres undefined), the Inhibition with Plasmodium falciparum [1] stood at 98%; in the test with Plasmodium falciparum [2], 0%; in the test on HepG2, 19%.

Regarding `O=C(Nc1ccc(-c2nc3ccccc3[nH]2)cc1)c1cccc([N+](=O)[O-])c1`, the Inhibition was 100% with Plasmodium falciparum [1], 56% in the test with Plasmodium falciparum [2] and 45% with HepG2.

Take `Cl.O=C(Nc1cccc(C2=NCCCN2)c1)Nc1cccc(C2=NCCCN2)c1`: the Inhibition in the test on Plasmodium falciparum [1] is 81%; in the test on Plasmodium falciparum [2], 70%; in the test on HepG2, 5%.

Consider `Cc1cc(N[C@@H](Cc2ccccc2)C(=O)NCc2cccc(F)c2)nc(NCCc2cccnc2)n1.O=C(O)C(F)(F)F`, for which the results for the Inhibition with Plasmodium falciparum [1], in the test with Plasmodium falciparum [2] and in the test with HepG2 were 92%, 40% and 18%, respectively.

In the case of `CC1CCN(CCCNc2ccc(C(=O)Nc3ccc(C(F)(F)F)cc3)cc2[N+](=O)[O-])CC1`, the Inhibition in the test with Plasmodium falciparum [1] was determined as 100%; in the test on Plasmodium falciparum [2], 100%; with HepG2, 62%.

Turning to `CCN(CC)CCNC(=O)c1ccc(NC(=O)c2cc3c(C)nn(-c4ccc(Cl)cc4)c3s2)cc1.Cl`, the results for the Inhibition with Plasmodium falciparum [1], in the test on Plasmodium falciparum [2] and with HepG2 were 95%, 78% and 24%, respectively.

Regarding `O=C(O)C(F)(F)F.O=C1CCCN1CCCNCc1ccc(-c2cccc(-c3nc4ccccc4[nH]3)c2)cc1`, the Inhibition is recorded as 96% with Plasmodium falciparum [1], 0% in the test on Plasmodium falciparum [2] and 19% in the test on HepG2.

For `Cc1cc(C)n(Cc2ccc(C(=O)NCC3CCCCC3)cc2)n1`, the Inhibition in the test on Plasmodium falciparum [1] is on record as 95%; in the test on Plasmodium falciparum [2] it was 1%; with HepG2, 0%.

For `Nc1nccc2ccc(-c3cccnc3)cc12`, the Inhibition in the test on Plasmodium falciparum [1] came out at 97%; with Plasmodium falciparum [2], 95%; with HepG2, 9%.

In the case of `NC(=O)c1ccsc1NC(=O)CNC(c1ccc(F)cc1)c1cccs1` (centres undefined), the Inhibition in the test with Plasmodium falciparum [1] amounted to 92%; in the test on Plasmodium falciparum [2] it was 71%; in the test with HepG2, 31%.

`Nc1nccc2ccc(-c3ccc(Oc4ccccc4)cc3)cc12.O=C(O)C(F)(F)F`: the Inhibition in the test with Plasmodium falciparum [1] is recorded as 98%; with Plasmodium falciparum [2], 80%; in the test with HepG2, 36%.

`Cc1ccc2[nH]c(-c3ccc(C=CC(=O)NCc4ccc(Cl)c(Cl)c4)cc3)nc2c1`: the Inhibition with Plasmodium falciparum [1] is recorded as 96%; in the test on Plasmodium falciparum [2], 18%; in the test on HepG2, 5%.

Turning to `Cc1c(F)cc(C(=O)NC2CC2)cc1-c1ccc2c(c1)c(C)nn2S(=O)(=O)c1cccs1`, the Inhibition in the test with Plasmodium falciparum [1] turned out to be 91%; in the test with Plasmodium falciparum [2], 92%; in the test on HepG2, 34%.

For the compound `COc1ccc(NC(=O)[C@H](CC(C)C)Nc2cc(C)nc(NCCc3ccccc3)n2)cc1.O=C(O)C(F)(F)F`, the Inhibition is reported as 100% in the test on Plasmodium falciparum [1], 74% with Plasmodium falciparum [2] and 13% with HepG2.

`Br.NC1=NC2(CCCCC2)N(OCCCCCCC2CCCCC2)C(N)=N1`: the Inhibition with Plasmodium falciparum [1] stood at 97%; with Plasmodium falciparum [2] it was 49%; with HepG2, 77%.

As for `Cc1nc2nc(N)nc(N)c2c(C)c1Cc1ccc(Cl)cc1.Cl`, the Inhibition turned out to be 94% in the test with Plasmodium falciparum [1], 22% with Plasmodium falciparum [2] and 62% in the test on HepG2.

With `CCCCNc1nc(NCCCC)c2c(C)c(Cc3ccccc3)c(NCCCC)nc2n1.Cl`, the figures for the Inhibition with Plasmodium falciparum [1], with Plasmodium falciparum [2] and in the test on HepG2 were 95%, 84% and 69%, respectively.

On to `Cc1nnsc1C(=O)Nc1cccc(-c2cccc(-c3nc4ccccc4[nH]3)c2)c1`, for which the Inhibition with Plasmodium falciparum [1] amounted to 100%; in the test on Plasmodium falciparum [2] it was 34%; in the test with HepG2, 14%.

`Br.CCOCc1cn(CC(=O)c2ccc(-c3ccccc3)cc2)c(C)nc1=N`: the Inhibition in the test with Plasmodium falciparum [1] is 93%; with Plasmodium falciparum [2] it was 72%; in the test on HepG2, 13%.

As for `COc1cccc(OC2CCN(C(=O)c3ccc(-c4ccc(N5CCCC5=O)cc4C)cc3)CC2)c1`, the Inhibition with Plasmodium falciparum [1] is 85%; with Plasmodium falciparum [2] it was 80%; in the test on HepG2, 42%.

For the compound `Cc1cccc(C(=O)NC(NC(=S)Nc2cc(Cl)ccc2Cl)C(Cl)(Cl)Cl)c1` (centres undefined), the results for the Inhibition in the test with Plasmodium falciparum [1], in the test with Plasmodium falciparum [2] and in the test on HepG2 were 94%, 61% and 0%, respectively.

For `CO[C@H](C)[C@H](NC(=O)[C@H](CC(C)C)[C@H](CCC(F)(F)F)N(O)C=O)C(=O)Nc1nccs1`, the Inhibition in the test with Plasmodium falciparum [1] was 99%; in the test on Plasmodium falciparum [2], 96%; in the test with HepG2, 0%.

For the compound `O=C(NC1CCN(Cc2ccccc2O)C1)c1ccc(Cl)c(Cl)c1.O=C(O)C(F)(F)F` (centres undefined), the values for the Inhibition in the test with Plasmodium falciparum [1], with Plasmodium falciparum [2] and with HepG2 were 92%, 62% and 0%, respectively.
